Results reported in PubChem BioAssay AID1259309 (ICCB-Longwood Screening Facility, Harvard Medical School, 2017).
Several values for one entry are separate records, joined by “and”; a condition that tells them apart may be missing. Identical values can stand only once. Hit rate of the full screen: of about 330,000 compounds, about 1,800 (0.55%) were called active. Rule as the data show it: active = growth inhibition above about 68%; inactive = the rest. This excerpt belongs to a sample that is enriched for actives.

experiment: growth inhibition of ugtP-null S. aureus, primary screen, RN4220 ugtP deletion, OD600 (AID 1259309); details: 16 h, active compounds read high;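 also: plate controls were untreated wells for no effect and antibiotic for full effect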

SMILES | growth inhibition
COc1cccc(C=NNC(=O)CSCC(=O)Nc2ccccc2)c1O | -4.58% (inactive)
Cc1cc(Nc2ccc(Br)cc2)nc2ccccc12 | 84.1% (active)
COc1ccc(Cl)cc1NC(=O)CN(C)C(=O)CCCc1c[nH]c2ccccc12 | 98.4% (active)
C=C[C@]1(C)CC(OC(=O)CSCCN(CC)CC)[C@]2(C)C(C)CC[C@]3(CCC(=O)C32)C(C)C1O (stereo not given in full) | 99.9% (active) and 100% (active)
CCc1ccc(C=Nn2c(C)cc(C)c(C#N)c2=O)cc1 | 11.9% (inactive)
Oc1ccccc1C=NNc1cccc2cccnc12 | 83% (active)
O=C1/C(=C/c2cccs2)CCc2ccccc21 | 18.9% (inactive)
COc1ccc(Cl)cc1NC(=O)CN(C)C(=O)c1cc2ccccc2cc1OC | -3.53% (inactive)
O=C(Nc1ccc2ccccc2c1)Nc1ccc2snnc2c1 | 94.2% (active)
O=C(NN=C/C=C/c1ccco1)c1cccnc1 | -1.13% (inactive)
CC(Oc1ccc2ccccc2c1)C(=O)NNC(=S)NC(=O)c1ccco1 (stereo not given) | 91.7% (active)
CCN1C(=O)C2C(C1=O)C(c1ccccc1)N1C(=O)c3ccccc3NC(=O)C21 (stereo not given) | -13.8% (inactive)
CC(=NNc1nc(-c2ccc(Cl)cc2)cs1)c1cccs1 | -2.32% (inactive)
CC1=CC(=C(C#N)c2nc3ccccc3s2)C=C(C)N1c1ccc(F)cc1F | 3.53% (inactive)
CC(=NNc1cccc(C(=O)O)c1)c1cc2ccccc2o1 | 5.08% (inactive)
O=C(O)c1ccc(NC(=NS(=O)(=O)c2ccc(Cl)cc2)c2ccccc2)cc1 | 4.64% (inactive)
CC1(C)SC2C(NC(=O)COc3ccccc3)C(=O)N2C1C(=O)O (stereo not given) | 101% (active)
CC(=NNC(=O)CNC(=O)C1COc2ccccc2O1)c1ccc([N+](=O)[O-])cc1 (stereo not given) | 0.446% (inactive)
CON=Cc1cc(C(=O)c2ccc(Cl)cc2Cl)cn1C | -4.32% (inactive)
CN1CCSC1=CC=C1C(=O)N(C)C(=S)N1C | -5.24% (inactive)

SMILES | growth inhibition
Cc1ccc(-c2nnnn2C2CC(=NNC(N)=S)C3OCC2O3)cc1 (stereo not given) | 3.57% (inactive)
O=C(CC(O)(C(F)(F)F)C(F)(F)F)Nc1ccc(Cl)c(Cl)c1 | 100% (active)
CC(=O)Nc1ccc(C(=O)NN=CC2CC3C=CC2C3)cc1 (stereo not given) | 9.12% (inactive)
COc1ccc(-c2nnc(NC(=O)CS(=O)(=O)c3ccc(Cl)cc3)o2)c(OC)c1 | 46.4% (inactive)
C=C(C)C(=O)Nc1cccc(C2=NOC3(C2)CC(C(N)=O)N(C(=O)c2ccccc2)C3)c1 (stereo not given) | 0.731% (inactive)
CCCCNC(=S)N(C)N=Cc1c(F)c(F)c(F)c(F)c1F | 4.66% (inactive)
CC(=NNC(=O)c1cc(-c2ccc(Br)s2)[nH]n1)c1ccncc1 | -6.85% (inactive)
NC(=O)C1CCN(C(=O)COc2cccc3cccnc23)CC1 | -13.3% (inactive)
O=C(O)CC1(CC(=O)Nc2cccc(C(F)(F)F)c2)CCCC1 | -0.923% (inactive)
COC(=O)C1=C(c2ccc(S(C)(=O)=O)cc2)CC2CCC1N2C(=O)N1CCCC1 (stereo not given) | 2.31% (inactive)
CC(=NNC(=O)C1CC1c1ccccc1)c1cccs1 (stereo not given) | 3.01% (inactive)
Cc1ccc(C=NNC(=O)c2ccc(C(=O)NN=Cc3ccc(C)s3)o2)s1 | -0.554% (inactive)
CCCn1c(=O)c(-c2ccccc2)c(O)c2ccccc21 | 10.2% (inactive)
O=C(O)C(c1ccccc1)N1C(=O)/C(=C\c2ccc(-c3cccc(Cl)c3)o2)SC1=S (stereo not given) | 95.7% (active)
Cc1cc(C=NNC(=O)c2ccccn2)c(C)n1-c1cccc([N+](=O)[O-])c1 | 6.51% (inactive)
CSc1sccc1C=NNC(=O)c1ccncc1 | -0.193% (inactive)
CCOc1ccc(-c2c(C(=O)NN=C(C)c3ccccc3OC)nnn2-c2nonc2N)cc1 | 7.28% (inactive)
CCCn1c(=O)c(C(=O)NN=Cc2ccc(F)cc2)c(O)c2ccccc21 | 101% (active)
CCOc1cc(C=NNC(=O)c2nnn(-c3nonc3N)c2C)ccc1OCc1cccc(F)c1 | -21.1% (inactive)
COc1ccc(-c2cnnc(NN=Cc3ccc(OC)c(OC)c3)n2)cc1 | -0.988% (inactive)

SMILES | growth inhibition
Brc1ccccc1C1Nc2cccc3cccc(c23)N1 | -4.74% (inactive)
O=C(C=Cc1ccccc1Cl)Nc1ccncc1 | -22.9% (inactive)
COc1cccc(C=NNC(=O)c2ccccc2NC(=O)c2ccco2)c1OC | 17.5% (inactive)
CCOC(=O)C1(CCOc2ccccc2)CCN(Cc2cc(OC)c(O)cc2Cl)CC1 | 4.94% (inactive)
NC(=O)C(=Cc1ccccc1)NC(=O)C=Cc1ccccc1 | -1.58% (inactive)
COC(=O)c1ccc(SCc2ccccc2)nc1 | 3.84% (inactive)
O=C(CSc1nc2ccccc2n1Cc1ccc(Cl)cc1)NN=Cc1ccccc1C(=O)O | 0.317% (inactive)
S=c1[nH]nc(-c2cccc(Cl)c2)n1N=Cc1ccc(-c2ccccc2Br)o1 | 27.2% (inactive)
Cc1ccc(-c2nc(C#N)c(NCCCn3ccnc3)o2)cc1 | -7.44% (inactive)
COc1ccc(OC)c(C(C)NC(=S)Nc2ccc(S(=O)(=O)Nc3ncccn3)cc2)c1 (stereo not given) | 6.82% (inactive)
Cc1nc2c(cnn2-c2ccccc2)c(=O)n1N=Cc1ccccc1 | 6.82% (inactive)
Cc1c(CCOC(=O)c2cc([N+](=O)[O-])ccc2Cl)sc[n+]1CCCCS(=O)(=O)[O-] | -10.2% (inactive)
O=[N+]([O-])c1cc(C=NNC(=Nc2ccccn2)c2ccccn2)ccc1O | 66.8% (inactive)
Cc1nnc(SCC(=O)Nn2cnnc2)s1 | -2.34% (inactive)
COc1ccc(C(=O)NC(=S)Nc2ccccc2N2CCN(S(C)(=O)=O)CC2)cc1OC | -0.518% (inactive)
CC(C)CC(=O)NC(=S)Nc1cc(C(=O)O)ccc1Cl | 9.77% (inactive)
CCCc1ccc(OCC(=O)NNC(=S)NC(=O)c2ccco2)cc1 | 96% (active)
CC(C)CC(=O)NC(=S)Nc1ccc(F)cc1F | 86.4% (active)
CCOC(=O)CN1C(=O)NC(c2ccco2)C(C(C)=O)=C1C (stereo not given) | -0.836% (inactive)
NC(=O)C(=O)NN=Cc1cccc(C(F)(F)F)c1 | 6.69% (inactive)
